High-throughput results from PubChem BioAssay.
MITF TRPM1 inh = inhibitors of MITF-dependent TRPM1 promoter reporter, primary screen, cell-based, SK-MEL-5, single point, luciferase; SK-MEL-5 TRPM1 promoter luciferase, 24 h; AID 488899, 2010; actives 0.83% (n = 330,000); inhibition, % at 12.5 µM;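 active = mean inhibition across replicates of 60% or more, whatever share of single replicates reaches that level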
MITF act = activators of MITF-driven TRPM1 promoter reporter, primary screen, cell-based, SK-MEL-5, luciferase, single point. actives 0.75% (n = 300,000). activation, % at 12.5 µM. SK-MEL-5 TRPM1-promoter luciferase, 24 h; % of positive control, neutral wells = 0;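 active = mean activation of at least 80% with every replicate also reaching 80%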;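 also: 0% = neutral control wells and 100% = parthenolide positive control wells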
LMP1 NFkB inh = EBV LMP1-driven NF-kappaB luciferase reporter inhibitors, primary screen, cell-based, luminescence, single point; LMP1-induced NF-kappaB luciferase reporter cells; inhibition, % at 12.5 µM; actives 0.69% (n = 350,000); in the data active = inhibition above about 41%;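 also: 0% = neutral control wells and 100% = reference inhibitor control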
LGR2 inh = inhibitors of bursicon-induced LGR2 CRE-luciferase signal, primary screen, cell-based, HEK293, CRE-luciferase reporter, bursicon stimulation; bursicon-stimulated, 4 h; inhibition, % at 9.99 µM; actives 0.35% (n = 380,000); AID 720647, 2013;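 active = drop in luminescence signal, shown as inhibition above about 50% in the replicate tests, limit read from the data, passing the limit was not always enough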;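 also: agonist challenge used bursicon conditioned medium at about half maximal strength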
TWEAK Fn14 block = inhibitors of TWEAK-Fn14 signaling, primary screen, luciferase reporter cells, uHTS; TWEAK-stimulated Fn14 reporter cells, luciferase luminescence, 8 h; inhibition, % at 10 µM; actives 2% (n = 360,000); AID 1159606, 2016; in the data active = inhibition above about 50%
TROY signal inh = inhibitors of TROY-driven NF-kB signaling, primary screen, Q293 LMP1-TROYcd cells, NF-kB luciferase, uHTS; actives 0.98% (n = 360,000); inhibition, % at 10 µM; Q293 LMP1-TROYcd NF-kB luciferase reporter, 4 h;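 active = compounds whose plate-normalised and pattern-corrected inhibition of the luciferase reporter signal at the single screening dose is 50% or more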
* marks the source's active call; other numbers are inactive results; ? = inconclusive; · = no result shown; ! = not active in a repeat. The list is not random: actives were taken first. Their share in the collection is about 3%.

SMILES | MITF TRPM1 inh | MITF act | LMP1 NFkB inh | LGR2 inh | TWEAK Fn14 block | TROY signal inh
COc1ccc(S(=O)(=O)N(C)C[C@H]2Oc3ccc(NC(=O)Cn4cnnn4)cc3C(=O)N([C@@H](C)CO)C[C@@H]2C)cc1 | · | · | · | 3 | · | ·
O=c1[nH]c(=O)c2cc([N+](=O)[O-])cc([N+](=O)[O-])c2[nH]1 | 2 | -5 | 24 | 46 | 7 | 68*
C/C(=N/NC(=O)c1cc(C(C)C)[nH]n1)c1cccs1 | -6 | 14 | 8 | · | 52* | -35
CNC(=S)N1N=C2c3ccccc3CCC2C1c1ccccc1Cl (stereo unspecified) | 3 | · | -3 | -3 | 4 | 3
O=C(CSC(=S)N1CCSCC1)c1ccc(Cl)cc1 | -84 | 82* | -43 | -19 | -10 | -4
CCCc1ccc(C(=O)O/N=C(\N)c2ccccn2)cc1 | 73* | -72 | 69* | 103* | 99* | 83*
CCCCSc1nc2c(cc1C#N)CCC2 | -16 | 16 | -7 | -15 | -10 | -43
COc1ccc(-c2cn[nH]c2-c2ccc(OCc3ccccc3F)cc2O)cc1OC | 12 | -10 | 17 | -8 | 46 | 36
O=S(=O)(N[C@@H]1CC[C@@H](CCn2cc(C3CC3)nn2)O[C@H]1CO)c1ccc(Cl)cc1 | · | · | · | 19 | · | ·
O=C1CCCc2c1cc(C(=O)NCc1ccco1)c(=O)n2-c1ccccc1 | 6 | · | -2 | · | 5 | -2
COc1cccc(-c2ccc([C@@H]3[C@H](CO)N(C(=O)C4CC4)C34CN(C(C)=O)C4)cc2)c1 | · | · | · | 6 | · | ·
CC(=O)Oc1ccc(N2C(=O)c3cccc4c([N+](=O)[O-])ccc(c34)C2=O)cc1 | 25 | · | 17 | -2 | -99 | 55*
C1=C(CCNc2ncnc3c2[nH]c2ccccc23)CCCC1 | 6 | -6 | 32 | · | 69* | 40
Cc1ccc(C(=O)Nc2ncccc2S(=O)(=O)c2ccccc2)cc1 | -96 | 100* | -36 | -85 | -19 | -65
CC(C)(C)c1ccc(Oc2ccc(NC(=O)C3CC=CCC3C(=O)O)cc2)cc1 (stereo unspecified) | 27 | -27 | 2 | 25 | 28 | 76*
Cc1noc(C)c1S(=O)(=O)Nc1ccc2c(c1)C(=O)N([C@@H](C)CO)C[C@@H](C)[C@H](CN(C)Cc1ccccc1)O2 | · | · | · | -4 | · | ·
O=S(=O)(c1cccs1)N1CCCCN2[C@@H](CO)[C@@H](c3ccc(-c4ccccc4)cc3)[C@@H]2C1 | · | · | · | 8 | · | ·
COCC(=O)Nc1ccc2c(c1)OC[C@H](C)N(Cc1cc(F)ccc1F)C[C@@H](C)[C@@H](OC)CN(C)C2=O | · | · | · | -1 | · | ·
CCS(=O)(=O)N1CC2(CN(Cc3ccc4c(c3)OCO4)[C@@H](CO)c3c2c2ccc(OC)cc2n3C)C1 | · | · | · | 1 | · | ·
Nc1c(C(=O)Nc2ccccc2)nnn1-c1ccc2c(c1)OCCO2 | -25 | 25 | 3 | 15 | 56* | 32
Cc1onc(-c2c(Cl)cccc2Cl)c1C(=O)N[C@@H]1C(=O)N2[C@@H]1SC(C)(C)[C@@H]2C(=O)O | 17 | -16 | 75*! | 2 | -14 | 4
O=C(NCCc1ccccc1)c1ccc2c(c1)OCCCO2 | 92* | -91 | 85* | 102* | 101* | 84*
CC(=O)c1ccc(OCc2cc(C(=O)N(C)Cc3nc4c(C)cccc4[nH]3)no2)cc1 | -1 | 1 | 1 | 6 | 15 | 10
O=[N+]([O-])C1C(c2ccccc2)C12c1ccccc1-c1ccccc12 (stereo unspecified) | · | · | -4 | · | 57* | -1
CCOc1ccccc1N1CCN(C(=O)c2ccc(Cl)c(S(=O)(=O)N3CCCCC3)c2)CC1 | 13 | -15 | 14 | 13 | 42 | 53*
SMILES | MITF TRPM1 inh | MITF act | LMP1 NFkB inh | LGR2 inh | TWEAK Fn14 block | TROY signal inh
CO[C@@H]1CN(C)C(=O)c2cc(NC(=O)c3ccccc3F)ccc2OC[C@H](C)N(CC2CCOCC2)C[C@@H]1C | · | · | · | 9 | · | ·
CC1(C)CC(=O)C(CC2=C(O)CC(C)(C)CC2=O)=C(O)C1 | 1 | -1 | 66* | · | 0 | -2
O=C(C1CCC(Cn2c(=S)[nH]c3ccccc3c2=O)CC1)N1CCN(c2ccccc2)CC1 (stereo unspecified) | 15 | · | 11 | · | 31 | 20
CCC(=O)N(C)C[C@H]1Oc2ncc(-c3ccc(C(=O)N(C)C)cc3)cc2C(=O)N([C@H](C)CO)C[C@H]1C | · | · | · | -7 | · | ·
CCOC(=O)C1CCN(C(=O)/C=C/c2ccc(OC)cc2)CC1 | -30 | 24 | 2 | · | -15 | -31
O=C(CSc1ccc(Cl)cc1)N/N=C/c1ccc([N+](=O)[O-])o1 | 62* | -61 | -21 | 20 | -2 | 4
NCCCNc1nc(N)c([N+](=O)[O-])c(NC2CCCCC2)n1 | 74* | -70 | -12 | 54* | 38 | 43
CC1CCCN(C(=O)CSc2nnc(-c3ccc(O)cc3)o2)C1 (stereo unspecified) | -14 | 11 | -12 | -6 | -1 | -14
Cc1ccc2nc(-c3ccc(NC(=O)COC(=O)c4ccc([N+](=O)[O-])o4)cc3)sc2c1 | 7 | -9 | 17 | 83* | 78* | 21
C[C@H]1CN([C@@H](C)CO)C(=O)c2cc(-c3ccccc3)cnc2O[C@H]1CN(C)C(=O)c1cccc(F)c1 | · | · | · | -3 | · | ·
Cc1cc(N2CCOCC2)n2ncc(-c3ccccc3)c2n1 | 6 | -9 | 4 | · | 86* | 75*
Cc1ccc(NC(=O)CCCc2ccccc2)nc1 | -71 | ? | -16 | -40 | 5 | -76
c1ccc(-c2nc(-c3cccs3)[nH]c2-c2ccccc2)cc1 | 7 | -8 | 6 | 12 | 52* | -14
O=C(NCCO)c1cc2c([nH]c3ccccc32)c(-c2ccccc2)n1 | 7 | -2 | -14 | -24 | -3 | 3
Cc1ccnc(NC(=O)Nc2ccc(Br)cc2Cl)c1 | -14 | 17 | 48* | 32 | 43 | 37
COc1ccc(S(=O)(=O)Nc2ccc3c(c2)C(=O)N([C@H](C)CO)C[C@H](C)[C@@H](CN(C)S(=O)(=O)c2ccc(C)cc2)OCCCC[C@H](C)O3)cc1 | · | · | · | 2 | · | ·
CCCN(CCC)C1=CC(=[N+]2CCCC2)CC(C)(C)C1 | 73* | -72 | 27 | 0 | 47 | 42
Cc1[nH]n(-c2cccc(Cl)c2)c(=O)c1C=NCC(C)C | -111 | 111* | -34 | -47 | -6 | -67
CCCCNc1c(-c2ccc(OC)c(SC3CCCCC3)c2)nc2cc(C)ccn12 | 5 | 3 | -2 | 27 | 27 | 17
CN(C)c1cc(Nc2ccc(O)cc2)c([N+](=O)[O-])c2nonc12 | -4 | 11 | -3 | -12 | -25 | -8
O=C(Nc1ccc2ncccc2c1)c1cccc(Br)c1 | -38 | 41 | -26 | -106 | -24 | -55
Cc1ccc(-n2cc(CNCCCn3ccnc3C)c(-c3ccc(F)cc3)n2)cc1 | 72* | -70 | -54 | 24 | 1 | -33
O=C(C[C@H]1C[C@@H]2c3cc(NC(=O)c4cccnc4)ccc3O[C@@H]2[C@@H](CO)O1)NC1CCCCC1 | · | · | · | 7 | · | ·
